Reference: ChEMBL document CHEMBL4296182, “CO-ADD screening of NIH NCI Diversity Set V”
For part of these data: Potency and affinity values are given separately.

Assays:
Staphylococcus aureus = assay: Antibacterial activity against Staphylococcus aureus MRSA ATCC 43300 (CO-ADD:GP_020); MIC in CAMBH media using NBS plates, by Resazurin F(560/590); format: functional; details: Concentration 20 uM, ASSAY_TEST Inhibition of Bacterial Growth, detection method Resazurin, Fluorescence (ex560/em590), MEDIA CAMHB, plate type 384well, CORNING #3640, time 18 hr
Acinetobacter baumannii = assay: Antibacterial activity against Acinetobacter baumannii ATCC 19606 (CO-ADD:GN_034); MIC in CAMBH media using NBS plates, by Resazurin F(560/590); format: functional; details: Concentration 20 uM, ASSAY_TEST Inhibition of Bacterial Growth, detection method Resazurin, Fluorescence (ex560/em590), MEDIA CAMHB, plate type 384well, CORNING #3640, time 18 hr
Escherichia coli = assay: Antibacterial activity against Escherichia coli ATCC 25922 (CO-ADD:GN_001); MIC in CAMBH media using NBS plates, by Resazurin F(560/590); format: functional; details: Concentration 20 uM, ASSAY_TEST Inhibition of Bacterial Growth, detection method Resazurin, Fluorescence (ex560/em590), MEDIA CAMHB, plate type 384well, CORNING #3640, time 18 hr
Klebsiella pneumoniae = details: Concentration 20 uM; ASSAY_TEST Inhibition of Bacterial Growth; detection method Absorption (OD600); MEDIA CAMHB; plate type 384well; NBS; CORNING #3640; time 18 hr
Candida albicans = details: 20 µM
Cryptococcus neoformans = details: Concentration 20 uM; ASSAY_TEST Inhibition of Fungal Growth; detection method Resazurin; Absorption (OD600-OD570); plate type 384well; NBS; CORNING #3640

c1ccc(NCCSc2nc3ccccc3s2)cc1
Inhibition (Staphylococcus aureus): 32.95% | Inhibition (Acinetobacter baumannii): -17.22% | Inhibition (Escherichia coli): 10.16% | Inhibition (Klebsiella pneumoniae): 12.47% | Inhibition (Candida albicans): 3.32% | Inhibition (Cryptococcus neoformans): 13.76%

Cc1ccc(C)c(C(=O)CCC(=O)O)c1
Inhibition (Staphylococcus aureus): 9.56% | Inhibition (Acinetobacter baumannii): 8.73% | Inhibition (Escherichia coli): 0.68% | Inhibition (Klebsiella pneumoniae): 19.18% | Inhibition (Candida albicans): 8% | Inhibition (Cryptococcus neoformans): -5.46%

c1cncc(-c2nc3ccccc3s2)c1
Inhibition (Staphylococcus aureus): -7.01% | Inhibition (Acinetobacter baumannii): 4.56% | Inhibition (Escherichia coli): -11.97% | Inhibition (Klebsiella pneumoniae): 2.37% | Inhibition (Candida albicans): 4.69% | Inhibition (Cryptococcus neoformans): 25.76%

COC(=O)C1=C(C)NC(C)=C(C(=O)OC)C(N2C(=O)CCC2=O)C1 (stereo not given)
Inhibition (Staphylococcus aureus): 18.88% | Inhibition (Acinetobacter baumannii): 6.44% | Inhibition (Escherichia coli): 0.27% | Inhibition (Klebsiella pneumoniae): 9.26% | Inhibition (Candida albicans): 2.3% | Inhibition (Cryptococcus neoformans): -2.75%

Cl.Nc1ncnc2c(C3OC(CO)C(O)C3O)c[nH]c12 (stereo not given)
Inhibition (Staphylococcus aureus): 3.2% | Inhibition (Acinetobacter baumannii): 11.32% | Inhibition (Escherichia coli): -11.86% | Inhibition (Klebsiella pneumoniae): 9.96% | Inhibition (Candida albicans): 2.09% | Inhibition (Cryptococcus neoformans): -0.14%

Cc1ccc(C)c(N2CCN(c3ccncc3N)CC2)c1
Inhibition (Staphylococcus aureus): -5.41% | Inhibition (Acinetobacter baumannii): -5.32% | Inhibition (Escherichia coli): 7.02% | Inhibition (Klebsiella pneumoniae): 8.69% | Inhibition (Candida albicans): 3.75% | Inhibition (Cryptococcus neoformans): -6.74%

CCOC(=O)c1cc(OCC)c2c(ccc3ccccc32)n1
Inhibition (Staphylococcus aureus): -12.94% | Inhibition (Acinetobacter baumannii): 1.72% | Inhibition (Escherichia coli): -4.9% | Inhibition (Klebsiella pneumoniae): 7.15% | Inhibition (Candida albicans): 2.28% | Inhibition (Cryptococcus neoformans): -11.11%

CC(=C/c1ccccc1)/C=C1/NC(=S)NC1=O
Inhibition (Staphylococcus aureus): 2.65% | Inhibition (Acinetobacter baumannii): 4.35% | Inhibition (Escherichia coli): -0.7% | Inhibition (Klebsiella pneumoniae): 10.87% | Inhibition (Candida albicans): 2.17% | Inhibition (Cryptococcus neoformans): -5.48%

FC(F)(F)c1cccc(OCC2CN=C(S)O2)c1 (stereo not given)
Inhibition (Staphylococcus aureus): 8.92% | Inhibition (Acinetobacter baumannii): 11.68% | Inhibition (Escherichia coli): -6.27% | Inhibition (Klebsiella pneumoniae): 16.05% | Inhibition (Candida albicans): 8.74% | Inhibition (Cryptococcus neoformans): 3.63%

CC(C)Cc1nnc(N)s1
Inhibition (Staphylococcus aureus): 5.28% | Inhibition (Acinetobacter baumannii): -16.63% | Inhibition (Escherichia coli): 6.53% | Inhibition (Klebsiella pneumoniae): 28.97% | Inhibition (Candida albicans): 1.43% | Inhibition (Cryptococcus neoformans): -13.23%

Oc1cc(-c2ccc(Cl)cc2)nc2ccccc12
Inhibition (Staphylococcus aureus): 0.37% | Inhibition (Acinetobacter baumannii): 13% | Inhibition (Escherichia coli): -1.34% | Inhibition (Klebsiella pneumoniae): 16.07% | Inhibition (Candida albicans): 18.1% | Inhibition (Cryptococcus neoformans): 5.32%

CN(/N=N/c1[nH]cnc1C(=O)NN)C1CCCCC1
Inhibition (Staphylococcus aureus): 8.69% | Inhibition (Acinetobacter baumannii): 8.54% | Inhibition (Escherichia coli): -4.79% | Inhibition (Klebsiella pneumoniae): 11.56% | Inhibition (Candida albicans): 3.97% | Inhibition (Cryptococcus neoformans): -4.73%

Cc1ccc(Nc2nc(Cl)nc3ncn(C)c23)c(C)c1
Inhibition (Staphylococcus aureus): 8% | Inhibition (Acinetobacter baumannii): 11.23% | Inhibition (Escherichia coli): -0.86% | Inhibition (Klebsiella pneumoniae): 14.74% | Inhibition (Candida albicans): 2.26% | Inhibition (Cryptococcus neoformans): -7.52%

NC(=O)c1ccccc1NC(=O)c1ccccc1Cl
Inhibition (Staphylococcus aureus): -3.45% | Inhibition (Acinetobacter baumannii): -12.19% | Inhibition (Escherichia coli): 7.56% | Inhibition (Klebsiella pneumoniae): 6.89% | Inhibition (Candida albicans): 2.67% | Inhibition (Cryptococcus neoformans): -15.77%

O=C(O)C1C2OC3C(OC(=O)C31)C2Br (stereo not given)
Inhibition (Staphylococcus aureus): 25.96% | Inhibition (Acinetobacter baumannii): 9.29% | Inhibition (Escherichia coli): 24.67% | Inhibition (Klebsiella pneumoniae): 4% | Inhibition (Candida albicans): 4.3% | Inhibition (Cryptococcus neoformans): 11.09%

COc1ccccc1C1OC2=Nc3cc([N+](=O)[O-])ccc3NC2=C1O (stereo not given)
Inhibition (Staphylococcus aureus): 8.5% | Inhibition (Acinetobacter baumannii): -1.62% | Inhibition (Escherichia coli): 2.79% | Inhibition (Klebsiella pneumoniae): 1.15% | Inhibition (Candida albicans): 0.19% | Inhibition (Cryptococcus neoformans): -4.37%

Cc1ccc2nc(Cl)cc(=O)n2c1
Inhibition (Staphylococcus aureus): 3.79% | Inhibition (Acinetobacter baumannii): -0.85% | Inhibition (Escherichia coli): -11.05% | Inhibition (Klebsiella pneumoniae): 5.29% | Inhibition (Candida albicans): 1.34% | Inhibition (Cryptococcus neoformans): 9.92%

COc1c(NC(C)=O)c2ccccc2c2ccccc12
Inhibition (Staphylococcus aureus): 12.56% | Inhibition (Acinetobacter baumannii): 4.74% | Inhibition (Escherichia coli): 1.88% | Inhibition (Klebsiella pneumoniae): 16.73% | Inhibition (Candida albicans): 5.3% | Inhibition (Cryptococcus neoformans): -2.59%

Oc1ccc(Cc2ccccc2Cl)c(O)c1
Inhibition (Staphylococcus aureus): 14.48% | Inhibition (Acinetobacter baumannii): -16.11% | Inhibition (Escherichia coli): 10.23% | Inhibition (Klebsiella pneumoniae): 8.44% | Inhibition (Candida albicans): -1.58% | Inhibition (Cryptococcus neoformans): -12.35%

O=c1c2ccccc2ncn1-c1ccc(Cl)cc1
Inhibition (Staphylococcus aureus): 11.71% | Inhibition (Acinetobacter baumannii): -18.47% | Inhibition (Escherichia coli): 12.96% | Inhibition (Klebsiella pneumoniae): 4.73% | Inhibition (Candida albicans): 3.91% | Inhibition (Cryptococcus neoformans): -12.39%

Cc1nccnc1Sc1ccccc1
Inhibition (Staphylococcus aureus): 3.9% | Inhibition (Acinetobacter baumannii): -12.89% | Inhibition (Escherichia coli): 2.25% | Inhibition (Klebsiella pneumoniae): 5.26% | Inhibition (Candida albicans): 7.15% | Inhibition (Cryptococcus neoformans): -6.77%

C1=CC2(C=C1)OC21CCC2(C=CC3(C2)OC3C2CCCCC2)CC1 (stereo not given)
Inhibition (Staphylococcus aureus): -4.93% | Inhibition (Acinetobacter baumannii): 2.41% | Inhibition (Escherichia coli): 4.97% | Inhibition (Klebsiella pneumoniae): -0.69% | Inhibition (Candida albicans): 1.23% | Inhibition (Cryptococcus neoformans): -15.19%

CCOC(=O)C1C(=O)C(=O)N(C(C)C)C1C(=O)OCC (stereo not given)
Inhibition (Staphylococcus aureus): 9.9% | Inhibition (Acinetobacter baumannii): 14.67% | Inhibition (Escherichia coli): -8.18% | Inhibition (Klebsiella pneumoniae): 12.15% | Inhibition (Candida albicans): 4.37% | Inhibition (Cryptococcus neoformans): 17.48%

O=[N+]([O-])C1C(c2ccccc2)C12c1ccccc1-c1ccccc12 (stereo not given)
Inhibition (Staphylococcus aureus): 1.75% | Inhibition (Acinetobacter baumannii): -9.94% | Inhibition (Escherichia coli): 13.79% | Inhibition (Klebsiella pneumoniae): -4% | Inhibition (Candida albicans): -1.91% | Inhibition (Cryptococcus neoformans): -10.55%

C=CCOc1c(CCC)cc(CCC)cc1C(N)=O
Inhibition (Staphylococcus aureus): 13.21% | Inhibition (Acinetobacter baumannii): 14.83% | Inhibition (Escherichia coli): 1.32% | Inhibition (Klebsiella pneumoniae): 19.26% | Inhibition (Candida albicans): 5.23% | Inhibition (Cryptococcus neoformans): -4.27%
